The campaign covered roughly 220,000 compounds. About 830 (0.38%) were called active.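 How the source made its calls: active means compound inhibiting the enzyme by more than half at any dose during confirmatory dose-response retesting; inconclusive means strong single-dose inhibitors picked by rank but not retested; inactive means the rest.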 Only a sample is shown. Potency and affinity values are given separately.
target: Leucine aminopeptidase (Plasmodium falciparum (isolate 3D7)) (UniProt Q8IL11); assay: P. falciparum M17LAP inhibitors, primary screen, biochemical, fluorogenic H-Leu-NHMec substrate, 1536-well (AID 1619); conditions: recombinant M17LAP, H-Leu-NHMec fluorogenic kinetic assay; at 30 µM; hits give high values;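 further: plate controls were full reaction with DMSO carrier for no effect and no enzyme background for full effect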
Sequence (Q8IL11 whole entry, looked up): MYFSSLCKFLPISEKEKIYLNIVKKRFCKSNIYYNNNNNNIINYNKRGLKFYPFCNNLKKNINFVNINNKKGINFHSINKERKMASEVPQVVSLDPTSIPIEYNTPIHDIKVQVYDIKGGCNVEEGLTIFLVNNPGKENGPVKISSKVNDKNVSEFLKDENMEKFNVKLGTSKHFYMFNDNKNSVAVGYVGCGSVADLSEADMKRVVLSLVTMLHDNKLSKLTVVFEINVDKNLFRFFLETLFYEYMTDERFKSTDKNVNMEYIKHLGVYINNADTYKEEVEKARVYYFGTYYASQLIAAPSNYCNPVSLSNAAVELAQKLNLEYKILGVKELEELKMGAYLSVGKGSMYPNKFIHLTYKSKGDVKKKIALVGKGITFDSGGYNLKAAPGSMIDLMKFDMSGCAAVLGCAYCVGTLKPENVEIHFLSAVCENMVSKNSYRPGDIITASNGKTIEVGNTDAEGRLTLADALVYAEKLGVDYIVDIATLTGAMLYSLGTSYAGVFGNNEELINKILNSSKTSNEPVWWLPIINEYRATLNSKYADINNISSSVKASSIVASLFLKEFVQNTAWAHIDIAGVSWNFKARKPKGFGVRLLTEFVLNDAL

inhibition, inactive:
COc1cccc(CNC(=O)CCNS(=O)(=O)c2cccc3nsnc23)c1 -1.94%
Cn1cccc1Cc1nnc(SCC(=O)N2CCc3ccccc32)n1CCc1ccccc1 36.6%
O=C(N/N=C/c1ccccc1C(=O)O)c1cc(-c2ccc3c4c(cccc24)CC3)n[nH]1 91.8%
O=C(N/N=C/c1cccc([N+](=O)[O-])c1)c1cc(-c2ccc3c4c(cccc24)CC3)n[nH]1 -2.54%
CC(C)=CC(=O)Nc1ccc(OCc2ccccc2)cc1 2.98%
O=C(NCC1CCCO1)/C(=C\c1cccc([N+](=O)[O-])c1)NC(=O)c1ccccc1 (centres undefined) -4.67%
O=C(O)Cn1c(=O)cnc2ccccc21 -13.7%
CC(C)C1N=C2c3ccccc3N=C(SCC#N)N2C1=O (centres undefined) -5.52%
CC(C)C1N=C2c3ccccc3N=C(SCC(=O)NCCc3ccc(S(N)(=O)=O)cc3)N2C1=O (centres undefined) -29.1%
CNC(=O)c1c2c(nc3ccc(Br)cc13)CCCC2 -4.18%
COc1ccc(-n2c(SCC(=O)Nc3cccc4ccccc34)nc(O)cc2=O)cc1 -2.11%
O=C(CSc1nc2ccccc2c(=O)n1-c1ccc(F)cc1)Nc1ccc2c(c1)CCC2 13.5%
Cc1cccc(OCC(=O)Nc2ccc3c4c(cccc24)CC3)c1C 6.88%
Cc1ccc(-n2c(SCC(=O)Nc3ccc4c5c(cccc35)CC4)nc(O)cc2=O)cc1 26.7%
Cc1ccc(-n2c(SCC(=O)Nc3ccc4c5c(cccc35)CC4)nc(O)c(C)c2=O)cc1 39%
Cc1nnc(SCC(=O)Nc2ccc3c4c(cccc24)CC3)n1C 0.6%
Cc1ccccc1Cn1nc(C)c(NC(=O)C2c3ccccc3Oc3ccccc32)c1C -14%
CCN(CC)C(=O)c1ccc(-c2nnc(OC)c3ccccc23)cc1 -4.54%
COC(=O)c1c(-c2cccs2)csc1NC(=O)c1cccnc1 15.9%
CCCn1c(SCC(=O)N2c3ccccc3Sc3ccccc32)nc2ccccc21 -2.24%
CC1CCCCN1Cc1c(C#N)c2ccccc2n1C (centres undefined) -2.84%
Cc1c(Cl)c(C(F)F)nn1CC(=O)NC1C(=O)N2C(C(=O)O)=C(CSc3nnnn3C)CSC12 (centres undefined) 11.3%
Cc1nnc(SCC2=C(C(=O)O)N3C(=O)C(NC(=O)Cn4nc(C(F)F)cc4C)C3SC2)s1 (centres undefined) 47.7%
O=C(Nc1ccc(Oc2cccc3ccccc23)cc1)c1ccco1 -4.51%
CCN1C(=O)CC(N2CCN(c3ccc(C(=O)c4ccncc4)cc3)CC2)C1=O (centres undefined) 31.2%
CC(=O)NC(C(=O)OCC(=O)N(c1ccccc1)c1ccccc1)C(C)C (centres undefined) 0.51%
Cc1cc(N2CCCC2)ccc1/C=C1\NC(=S)N(C)C1=O -1.37%
Cc1cc(N2CCCC2)ccc1/C=C1/C(=O)N(C)C(=S)N1C 1.26%
COc1cc2c(cc1OC)C(C(=O)N1CCCCC1)C(c1ccccc1F)N(C)C2=O (centres undefined) 2.89%
S=c1cnc2ccccc2[nH]1 6.02%
N#CCCn1cc(C(=O)N2CCCCC2)c(-c2cccc([N+](=O)[O-])c2)n1 4.89%
CC1(C)CC(=O)C(C(C2=C(O)CC(C)(C)CC2=O)c2ccc(Cl)c([N+](=O)[O-])c2)C(=O)C1 (centres undefined) 7.5%
CN(C)/C=N/c1sc2c(c1C#N)CCCC2 0.79%
CN(C)/C=N/c1sc2c(c1C#N)CCCCC2 5.07%
COc1cc(CNC2CCCC2)cc(Cl)c1OCc1ccccc1F -3.97%
CC(NC(=O)c1ccc(Br)cc1)c1ccccc1 (centres undefined) 12.4%
Cc1nc(-c2cccc(Cl)c2)n[nH]1 -5.31%
CCn1c(-c2cccc(Cl)c2)n[nH]c1=S 6.53%
COC(=O)CN1C(=O)C(O)(CC(=O)c2ccc(Cl)cc2)c2ccccc21 (centres undefined) 12.1%
C/C(=N/NC(=O)CSCc1ccc(Cl)cc1)c1cccc(NC(=O)c2ccccc2)c1 -0.71%
CN(C)C(=S)Nc1cccc(-c2n[nH]c(=S)o2)c1 4%
O=C(CCN1C(=O)c2ccccc2C1=O)Nc1ccc2c(c1)OCCO2 10.7%
O=C(CN1C(=O)c2cccc3cccc1c23)Nc1ccc2c(c1)OCO2 31.3%
CC1CC(=O)N(CC(=O)Nc2ccc3c(c2)OCCO3)c2ccccc2S1 (centres undefined) 51.7%
O=C(CN1C(=O)CSc2ccccc21)Nc1ccc2c(c1)OCCO2 12.7%
O=C(CN1C(=O)CCSc2ccccc21)Nc1ccc2c(c1)OCO2 48.6%
CC1CC(=O)N(CC(=O)NCc2ccc3c(c2)OCO3)c2ccccc2S1 (centres undefined) 24%
O=C(CCCNS(=O)(=O)c1cccs1)N1CCc2ccccc2C1 -15.3%
COc1ccccc1C(=O)N(NC(=O)Oc1ccccc1)C(C)(C)C -4.52%
COc1cc(/C=N/NC(=O)c2nonc2N)cc(OC)c1OC 12.6%
S=C(Nc1ccccc1)N(CCN1CCOCC1)Cc1cccc(Cl)c1 3.82%
CCOC(=O)c1[nH]c2ccc(Br)cc2c1NC(=O)CCN1CCCC(C)C1 (centres undefined) 19.3%
CCC(C)(C)NC(=O)CN(C(=O)c1snc(C(N)=O)c1N)c1ccc(OC)c(OC)c1 -0.26%
COC(=O)c1ccc(Cl)c(NC(C)=O)c1 4.44%
Cn1cnnc1SCC(=O)Nc1ccc(Br)cc1F 4.31%
CCc1ccccc1NC(=O)CSc1n[nH]c(C)c1[N+](=O)[O-] -11.3%
O=C(CSc1ccccn1)Nc1cccc2ccccc12 6.7%
CCCn1c(SCC(=O)Nc2ccccc2CC)nnc1C(C)C -2.04%
COC(=O)c1ccc(Cl)c(NC(=O)CN2CCN(C)CC2)c1 -7.62%
CC(C)n1cnnc1SCC(=O)Nc1ccc(Br)cc1F -3.86%
O=C(CSCC(=O)Nc1cccc2ccccc12)Nc1cccc2ccccc12 -9.94%
C/C(=C\C(=O)c1ccccc1)Nc1ccc2c(c1)OCO2 -1.02%
CCOC(=O)c1cnc(SC)nc1Oc1cccc(NS(=O)(=O)c2ccccc2)c1 12.5%
COc1ccc(-c2nc(C)c(C(C)=O)n2O)cc1[N+](=O)[O-] 39.5%
O=C(COn1nnc2ccc(C(F)(F)F)cc21)Nc1c(Cl)cccc1Cl -14.4%
FC(F)(F)c1ccnc(NCc2ccco2)n1 5.81%
O=C(CN1C(=O)S/C(=C\C=C\c2ccccc2)C1=O)Nc1ccc(O)cc1 9.74%
O=C(CN1C(=O)S/C(=C\C=C\c2ccccc2)C1=O)Nc1ccc(C(=O)O)cc1 15.3%
Cc1ccc(C)c2nc(SCC(=O)N3CCCc4ccccc43)c(C#N)cc12 -4.2%
CC(=O)NCC(=O)N1CCCC(C(=O)c2ccc(-c3ccccc3)c(F)c2)C1 (centres undefined) -3.83%
Cc1cc(Nc2ccc([N+](=O)[O-])cc2)nc2ccccc12 13.7%
CCOc1ccc(NC(=O)C2C3CC/C=C\CCC32)cc1 (centres undefined) 4.68%
CC(C)(C)c1ccc(Oc2ccc(NC(=O)C3CC=CCC3C(=O)O)cc2)cc1 (centres undefined) 3.52%
CC1=C(C)CC(C(=O)Nc2ccc(C(N)=O)cc2)C(C(=O)O)C1 (centres undefined) 20.2%
CC(C)OC(=O)C1CC=CCC1C(=O)Nc1ccc(Cl)cc1 (centres undefined) 2.15%
CCOc1ccc(NC(=O)C2CC(=O)OC2c2ccccc2)cc1 (centres undefined) -1.92%
CCOc1ccc(NS(=O)(=O)c2ccc(NC(=O)[C@@H]3CCCC[C@@H]3C(=O)O)cc2)cc1 42.4%
CC(=O)c1ccn(S(=O)(=O)c2ccc(Cl)cc2)c1 9.38%
CC(=O)Nc1ccc(NC(=O)C2CCCN(c3nnc(-n4cccc4)s3)C2)cc1 (centres undefined) 4.4%
CCNC(=O)NCc1c(C)c(C)n(Cc2ccccc2)c1-n1cccc1 4.1%
CCOc1ccc2[nH]cc(C(=O)NCCCN3CCOCC3)c(=O)c2c1 4.64%
CCCCN1CNC(=S)N(CCc2ccc(OCC)c(OCC)c2)C1 4.53%
Cn1c(SCC(=O)c2ccc3c(c2)OCO3)nnc1C1COc2ccccc2O1 (centres undefined) 10.4%
C=CCn1c(SCC(=O)NCc2ccc3c(c2)OCO3)nnc1C1CCCCC1 20.8%
C=CCn1c(SCC(=O)Nc2cc(C)on2)nnc1C1COc2ccccc2O1 (centres undefined) 9.81%
Cc1nnc(SCC(=O)NCc2ccc3c(c2)OCO3)n1C -1.94%
O=c1[nH][nH]cc1C=Nc1ccccc1Cl 2.22%
Clc1ccc(OCc2nc(-c3ccncc3)no2)cc1 0.59%
COc1ccc(-c2[nH]n(-c3ccc([N+](=O)[O-])cc3)c(=O)c2C=NCc2ccncc2)cc1 -8.57%
CC(C)COC(=O)Nc1ccc(C(=O)O)cc1 13.3%
Cc1cc(C(F)F)n2nc(C(=O)Nc3ccccc3F)nc2n1 1.81%
O=C(O)CCCN1C(=O)/C(=C/c2cn(-c3ccccc3)nc2-c2cccs2)SC1=S 7.34%
O=C(O)CCCCCN1C(=O)/C(=C\c2cn(-c3ccccc3)nc2-c2cccs2)SC1=S -1.95%
Cn1c(=O)c(-c2cc(Br)ccc2N)nc2ccccc21 9.54%

From PubChem BioAssay AID1619 (SRMLSC, 2009)
